# Reference: PubChem BioAssay AID2513 (National Center for Advancing Translational Sciences (NCATS), 2010)
# Results filed as inconclusive are left out. Where a call stands in place of a potency, no number is given. Calls of active or inactive are those of the source. Calls follow the shape of the dose curve; as a rule, active = well fitted curve in the direction sought with a large enough effect; inconclusive = small, poorly fitted or top-dose-only effect, or another doubt; inactive = no such curve, though single readings can be large or run the other way.
# Assay: Counterscreen Assay for Enhancers of SMN2 Splice Variant Expression: Modulation of SMN1 Expression for Probe SAR
# Settings: HEK293 SMN1-luciferase reporter, luminescence, 30-36 h; series mostly up to 46.1 µM
# Text: NIH Chemical Genomics Center [NCGC] NIH Molecular Libraries Probe Production centers Network [MLPCN] MLPCN Grant: R03 MH084179-01 Assay Submitter (PI): Elliot Androphy NCGC Assay Overview: Spinal muscular atrophy (SMA) is caused by insufficient levels of the survival motor neuron protein SMN. The SMN locus on chromosome 5q13 contains two inverted copies of SMN called SMN1 and SMN2 which are 99% identical at the amino acid level. SMN1 is a fully functional protein and SMN2 skips exon 7 90% of the time. Skipping of exon 7 produces non-functional protein product. 10% of the SMN2 protein includes exon 7 and is fully functional. In the SMA disease state, mutations in the SMN1 locus are the cause of the disease state. Because only 10% of SMN2 is of the fully functional form, it is not sufficient to overcome the deficiency produced by the loss of the SMN1 product. A therapy that either increase the amount of SMN2 product made or to increase the inclusion of exon 7 has been proposed for the treatment of SMA. We have designed an assay to identify small molecules that can increase the amount of functional SMN2 product by appending a luciferase reporter gene after the native SMN2 gene, such that inclusion of exon 7 in the expressed product places the luciferase sequence in frame, thus generating functional luciferase enzyme. As a counterscreen for nonspecific modulators of expression, we have run compounds through a similar assay that measures expression of an SMN1-luciferase chimera.
# NCGC Assay Protocol Summary: This screen utilizes a luciferase reporter gene assay, combining the promoter with the major portion of the native SMN1 cDNA (exons 1 -7, intron 8 , exon 8 fused to luciferase) stably expressed in HEK293 cells. Compounds that increase luciferase signal presumably enhance expression of the functional SMN1 splice variant. Passaging media contained DMEM w/ glutamax (+phenol red) 10% FCS, 1x pen/strep, 200 ug/ml hygro, 1x sodium pyruvate. Assay media contained DMEM w/ glutamax (-phenol red) 10% FCS, 1x pen strep, 1x pyruvate Sequence, Parameter, Value, Description (1) Cells, 5 uL, 2000 cells/well, 1536 TC treated White solid bottom plate (2) Time, 10-12 hours, 37C 5% CO2 (3) Compound, 23 nl, MLSMR Library (4) Control Compound, 23 nL, Sodium butyrate st 4.5mM (final) conc (5) Time, 30-36 hours, 37C 5% CO2 (6) Reagent, 3 ul, One Glo (TM) from Promega (7) Time, 5-15 minutes, Room temp (8) Detector, Viewlux: luminescent read, 60 second integration, high speed 2x binning Keywords: Spinal muscular atrophy, SMA, SMN2, high throughput screening, MLSMR, MLPCN, NIH Roadmap, qHTS and NCGC
row,SMILES,Potency
1,NC(=O)C1CCN(c2nc(-c3cccc(N)c3)cs2)CC1,inactive
2,NC(=O)C1CCN(c2nc(-c3ccccc3Br)cs2)CC1,inactive
3,NC(=O)C1CCN(c2nc(-c3ccccc3F)cs2)CC1,inactive
4,CC(=O)c1cccc(-c2csc(N3CCC(C(N)=O)CC3)n2)c1,inactive
5,NC(=O)C1CCN(c2nc(-c3ccccc3C(F)(F)F)cs2)CC1,inactive
6,NC(=O)C1CCN(c2nc(-c3cccs3)cs2)CC1,inactive
7,CS(=O)(=O)c1cccc(-c2csc(N3CCC(C(N)=O)CC3)n2)c1,inactive
8,Cc1noc(C)c1-c1csc(N2CCC(C(N)=O)CC2)n1,inactive
9,COc1ccc(-c2csc(N3CCC(C(N)=O)CC3)n2)cc1,inactive
10,CN(C)c1ccccc1-c1csc(N2CCC(C(N)=O)CC2)n1,inactive
11,CC(=O)c1ccc(-c2csc(N3CCC(C(N)=O)CC3)n2)cc1,inactive
12,NC(=O)C1CCN(c2nc(-c3ccc4occc(=O)c4c3)cs2)CC1,inactive
13,Cn1ccc2cc(-c3csc(N4CCC(C(N)=O)CC4)n3)ccc21,inactive
14,NC(=O)C1CCN(c2nc(-c3ccc4ccccc4c3)cs2)CC1,inactive
15,NC(=O)C1CCN(c2nc(-c3cccc(Cl)c3)cs2)CC1,inactive
16,NC(=O)C1CCN(c2nc(-c3ccc4c(c3)OCCO4)cs2)CC1,19.4 µM (active)
17,CN(C)C(=O)c1cccc(-c2csc(N3CCC(C(N)=O)CC3)n2)c1,inactive
18,CS(=O)(=O)c1ccccc1-c1csc(N2CCC(C(N)=O)CC2)n1,inactive
19,NC(=O)C1CCN(c2nc(-c3ccccc3N)cs2)CC1,inactive
20,NC(=O)C1CCN(c2nc(-c3ccccc3-c3ccccc3)cs2)CC1,inactive
21,NC(=O)C1CCN(c2nc(-c3cccnc3)cs2)CC1,inactive
22,Brc1ccc(-c2csc(N3CCCCC3)n2)cc1,inactive
23,NC(=O)C1CCN(c2nc(-c3cc4ccccc4o3)cs2)CC1,inactive
